Assay results published in PubChem BioAssay (NCI).
This is part of a sample that, as a whole, favours compounds with a hit. Of some 83,000 tested, about 20% had one in any assay.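 Step 1: grow cells in 96-well plates. Step 2: add test compound at a single concentration. Step 3: incubate 48 h. Step 4: record percent growth.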 A number with no mark means an inactive call. Active and inactive are the calls of the source. The calls were made as follows: active = growth percent below 10; inactive = the rest.

Assays:
Assay in all cases: NCI-60 one-dose screen, 48 h (100 = growth as untreated, 0 = no growth, -100 = all killed)
HT29 colon = settings: 10 µM unless noted
SNB-75 CNS = settings: 10 µM unless noted
SNB-19 CNS = settings: 10 µM unless noted
PC-3 prostate = settings: 10 µM unless noted
UACC-62 melanoma = settings: 10 µM unless noted
LOX IMVI melanoma = settings: 10 µM unless noted
SK-MEL-28 melanoma = settings: 10 µM
SK-MEL-2 melanoma = settings: 10 µM unless noted
EKVX NSCLC = settings: 10 µM unless noted
SN12C renal = settings: 10 µM unless noted
UO-31 renal = settings: 10 µM unless noted
TK-10 renal = settings: 10 µM unless noted
ACHN renal = settings: 10 µM unless noted
CAKI-1 renal = settings: 10 µM unless noted
A498 renal = settings: 10 µM unless noted
CCRF-CEM leukemia = settings: 10 µM unless noted
MOLT-4 leukemia = settings: 10 µM unless noted
U251 CNS = settings: 10 µM unless noted
SK-MEL-5 melanoma = settings: 10 µM unless noted
SR leukemia = settings: 10 µM unless noted

SMILES | growth (HT29 colon) | growth (SNB-75 CNS) | growth (SNB-19 CNS) [%] | growth (PC-3 prostate) [%] | growth (UACC-62 melanoma) | growth (LOX IMVI melanoma) | growth (SK-MEL-28 melanoma) | growth (SK-MEL-2 melanoma) | growth (EKVX NSCLC) [%] | growth (SN12C renal) | growth (UO-31 renal) | growth (TK-10 renal) [%] | growth (ACHN renal) | growth (CAKI-1 renal) | growth (A498 renal) | growth (CCRF-CEM leukemia) | growth (MOLT-4 leukemia) | growth (U251 CNS) | growth (SK-MEL-5 melanoma) | growth (SR leukemia)
O=C(c1ccccc1)N(CCc1ccc(Cl)cc1)C(=S)N(C(=O)c1ccccc1)c1ccccc1 | 104% | 104% | 109 | 85.7 | 94.5% | 81.5% | 119% | 117% | 102 | 100% | 81.7% | 97.4 | 110% | 96.9% | 92.3% | 8.54% (active) | 28.7% |  |  | 
CCC1=C[C@@H]2CN(C1)Cc1c([nH]c3ccccc13)[C@@](C(=O)OC)(c1cc3c(cc1OC)N(C)[C@H]1[C@@](O)(C(=O)OC)[C@H](OC(C)=O)[C@]4(CC)[C@@H]5C[C@@H]5CN5CC[C@]31[C@@H]54)C2 | -23.3% (active) | 3.05% (active) |  | 22.5 | 12.6% | 3.68% (active) | 14.4% | 10.4% |  | 19.3% | 3.11% (active) | 24.2 | 19.6% | 24.9% | -24.5% (active) | 1.97% (active) | -3.35% (active) | 7.9% (active) | -79.9% (active) | -19.3% (active)
COc1ccc(C2C3=C(COC3=O)N(CCO)c3cc4c(cc32)CCC4)cc1 (stereo unspecified) | 15.4% | 42.4% |  | 54.6 | 48.3% | 51% |  | 77.9% | 66.7 | 95.1% | 75.7% | 77.9 | 67.7% | 48% | 73.2% | 64.3% | 45.4% | 42% | 35.7% | 35.8%
O=C(/C=C/c1ccccn1)c1ccc(OCc2nnc(-c3ccc(Cl)cc3)o2)cc1 | -62.5% (active) | 50.8% | 52.3 | 58.9 | 49.3% | -92.1% (active) | 53.8% | 98.6% |  | 33.2% | -90.1% (active) | 16.6 | 27.3% | -25.7% (active) | 88.3% |  | 17.2% |  |  | -11.7% (active)
COc1ccc(OC)c(/C=C/C(=O)c2c(C)nc3ccccc3c2/C=C/c2ccccc2)c1 | 37.2% | 59.2% |  | 59.4 | 50.1% |  | 95.1% | 72.2% | 79.4 | 58.1% | 60.3% | 112 | 74.6% | 54.4% | 83.2% | 9.58% (active) | 10.2% | 54.1% | 82.9% | 
O=Nc1c(O)ccc2ccccc12.O=Nc1c(O)ccc2ccccc12.O=Nc1c([O-])ccc2ccccc12.[Fe+3] | 109% | 72.7% | 109 | 88.9 | 95.6% | 98.8% | 104% | 107% |  | 99.6% | 60.2% | 127 | 102% | 106% | 105% | 107% | 110% |  |  | 105%
CCN1C(=O)N(CC)C2C1NN=c1s/c(=C3\C(=O)N(C(C)C)c4ccccc43)c(=O)n12 (stereo unspecified) | 2.15% (active) | 41.2% |  | 25.8 | 16.9% | 20.7% | 57.4% | 23.8% | 31.5 | 21.6% | 45.4% | 56.5 | 25.4% | 31.8% | -2.49% (active) | 9.92% (active) | 13.8% | 20.6% | 2.79% (active) | 10.6%
CC(=O)O[C@@H]1/C=C/C(=O)N[C@@H](C)CCC/C=C/[C@@H]2CCC[C@H]21 | 110% | 95% |  | 90.2 | 92.1% | 105% | 129% | 119% | 116 | 102% | 93.7% | 112 | 112% | 98.9% | 121% |  | 93.6% | 109% | 101% | 87.4%
COc1ccc(CSc2nnc(SCC(=O)Nc3ccc(Cl)cc3)s2)cc1 | 98.5% | 93.2% | 90.9 | 58.6 | 18.2% | 46.8% | 87.2% | 124% |  | 68.5% | 52.8% | 96.3 | 59.9% | 38% | 85.6% | 53.3% | 58% |  |  | 86.1%
CCCCN1CCN(c2ccc3nc(-c4ccc5nc(-c6ccc(OC)c(OC)c6)[nH]c5c4)[nH]c3c2)CC1 | 5.94% (active) | 6.59% (active) |  | 14.3 | -58.5% (active) | -81.4% (active) | -71.2% (active) | -51.2% (active) | 38.8 | 7.75% (active) | 50.7% | 14.9 | 2.47% (active) | 2.32% (active) |  | 3.3% (active) | -14.3% (active) | -45.3% (active) | -34.4% (active) | -6.6% (active)
O=C1C(Cl)=C(NCc2ccco2)C(=O)c2ccccc21 | 67.9% | 87.1% |  | 82.7 | 76% | 16.2% | 106% | 93.4% | 110 | 90.1% | 97.3% | 110 | 93.8% | 93.9% | 89.8% | 24.4% | 91.1% | 70.2% | -75.6% (active) | 63.9%
CC1=C(C(=O)OCC2CCN(C(=O)OC(C)(C)C)CC2)[C@@H](c2cccc(C#N)c2)C2=C(CC(C)(C)CC2=O)N1 | 18.3% | 56.9% |  | 48 | 43% | 9.5% (active) |  | 70.4% | 63.7 | 42.7% | 42.1% | 68.5 | 38.5% | 38.4% | 75.3% | 36.8% | 12.5% | 41.4% | 3.59% (active) | 
O=c1c2cc(F)ccc2sc2c(NCCCNCCO)nc3ccc(Cl)cc3c12 | -48.6% (active) | 46.1% |  | 50.7 | 91.6% | 14.6% | 99.9% | 105% | 88.8 | 67.4% | 58.5% | 77.1 | 60.8% | 27.8% | 60.7% | 13.7% | 18.7% | 33% |  | 
CSc1nc2c(c(=O)n1C)N=C1c3ccccc3C(=O)C1C(c1ccccc1)N2 (stereo unspecified) | 52.2% | 50% |  | 64.9 | 107% | 74.5% | 72.5% | 66.2% | 75.4 | 138% | 71.1% | 101 | 75.5% | 53.4% | 99.9% | 82.6% | 84% | 74.5% | 69.2% | 27.1%
COc1cc(NC(=O)CCSc2nc3ccccc3c(=O)n2CCc2ccccn2)cc(OC)c1OC | 102% | 8.5% (active) |  | 81.6 | 84% | 94.8% | 83.3% | 92.4% |  | 92.8% | 85% | 111 | 91% | 89% | 74.7% | 83.2% | 87.6% | 85.1% | 87.8% | 
Clc1ncccc1Nc1ccc2nnc(-c3ccncc3)n2n1 | 110% | 99.2% |  | 102 | 106% | 92.8% | 112% | 109% |  | 100% | 75% | 112 | 101% | 91.8% | 116% | 91.2% | 93.4% | 101% | 104% | 71.3%
CN(CCc1ccccc1)C(=S)N(C(=O)c1ccc([N+](=O)[O-])cc1)c1ccc(Cl)cc1 | 92.7% | 97.2% |  | 77.5 | 92% | 61.3% | 95.2% | 87.9% | 95.1 | 89% | 76.8% | 76 | 106% | 85.5% | 93.4% | 39.6% | 43.1% | 90.4% | 98.3% | 25%
